The target of test [1] is T1, Aurora kinase A (Homo sapiens) (UniProt O14965).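 Note: values are mean percent inhibition.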
T1 sequence (whole entry): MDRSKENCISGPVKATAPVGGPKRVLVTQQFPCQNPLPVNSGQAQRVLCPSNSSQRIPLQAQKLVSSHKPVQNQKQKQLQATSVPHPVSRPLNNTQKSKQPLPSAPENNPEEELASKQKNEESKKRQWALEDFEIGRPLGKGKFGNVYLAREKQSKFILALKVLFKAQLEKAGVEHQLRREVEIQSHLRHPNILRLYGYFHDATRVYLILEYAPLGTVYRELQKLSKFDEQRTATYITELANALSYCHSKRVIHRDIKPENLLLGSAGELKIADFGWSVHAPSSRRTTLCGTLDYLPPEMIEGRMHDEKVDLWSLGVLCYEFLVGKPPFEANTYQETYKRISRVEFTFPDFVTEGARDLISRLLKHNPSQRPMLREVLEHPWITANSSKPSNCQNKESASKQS
The settings on record: at 1 µM.

In test [2] the target is Aurora kinase B (Homo sapiens) (UniProt Q96GD4). The following applies: at 0.1 µM.
Aurora kinase B (Homo sapiens), sequence (Q96GD4 whole entry): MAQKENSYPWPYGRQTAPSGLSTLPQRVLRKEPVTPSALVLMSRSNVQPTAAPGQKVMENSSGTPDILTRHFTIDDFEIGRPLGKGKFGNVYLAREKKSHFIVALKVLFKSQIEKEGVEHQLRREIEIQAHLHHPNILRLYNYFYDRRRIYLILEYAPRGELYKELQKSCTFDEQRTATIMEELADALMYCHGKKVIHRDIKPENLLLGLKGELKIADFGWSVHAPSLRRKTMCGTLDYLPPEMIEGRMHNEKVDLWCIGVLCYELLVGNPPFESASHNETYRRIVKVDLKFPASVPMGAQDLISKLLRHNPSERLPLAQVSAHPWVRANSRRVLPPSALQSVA
The target is the same in test [3]. The following applies: at 1 µM.
Test [4] deals with T2, Aurora kinase C (Homo sapiens) (UniProt Q9UQB9).
T2 sequence (whole entry): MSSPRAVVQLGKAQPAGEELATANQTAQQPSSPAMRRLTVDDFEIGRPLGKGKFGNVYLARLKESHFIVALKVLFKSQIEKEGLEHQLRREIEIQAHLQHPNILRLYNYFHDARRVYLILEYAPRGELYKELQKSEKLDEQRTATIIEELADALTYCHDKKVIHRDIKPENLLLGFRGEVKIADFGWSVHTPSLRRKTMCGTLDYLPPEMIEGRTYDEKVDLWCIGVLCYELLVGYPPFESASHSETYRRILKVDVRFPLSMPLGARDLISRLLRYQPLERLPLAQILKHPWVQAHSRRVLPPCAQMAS
The following applies: at 0.1 µM.

Test [5] addresses T2, Aurora kinase C (Homo sapiens). The settings on record: at 1 µM.
Test [6] deals with Serine/threonine-protein kinase 10 (Homo sapiens) (UniProt O94804). The settings on record: at 0.1 µM.
Serine/threonine-protein kinase 10 (Homo sapiens), sequence (O94804 whole entry, looked up): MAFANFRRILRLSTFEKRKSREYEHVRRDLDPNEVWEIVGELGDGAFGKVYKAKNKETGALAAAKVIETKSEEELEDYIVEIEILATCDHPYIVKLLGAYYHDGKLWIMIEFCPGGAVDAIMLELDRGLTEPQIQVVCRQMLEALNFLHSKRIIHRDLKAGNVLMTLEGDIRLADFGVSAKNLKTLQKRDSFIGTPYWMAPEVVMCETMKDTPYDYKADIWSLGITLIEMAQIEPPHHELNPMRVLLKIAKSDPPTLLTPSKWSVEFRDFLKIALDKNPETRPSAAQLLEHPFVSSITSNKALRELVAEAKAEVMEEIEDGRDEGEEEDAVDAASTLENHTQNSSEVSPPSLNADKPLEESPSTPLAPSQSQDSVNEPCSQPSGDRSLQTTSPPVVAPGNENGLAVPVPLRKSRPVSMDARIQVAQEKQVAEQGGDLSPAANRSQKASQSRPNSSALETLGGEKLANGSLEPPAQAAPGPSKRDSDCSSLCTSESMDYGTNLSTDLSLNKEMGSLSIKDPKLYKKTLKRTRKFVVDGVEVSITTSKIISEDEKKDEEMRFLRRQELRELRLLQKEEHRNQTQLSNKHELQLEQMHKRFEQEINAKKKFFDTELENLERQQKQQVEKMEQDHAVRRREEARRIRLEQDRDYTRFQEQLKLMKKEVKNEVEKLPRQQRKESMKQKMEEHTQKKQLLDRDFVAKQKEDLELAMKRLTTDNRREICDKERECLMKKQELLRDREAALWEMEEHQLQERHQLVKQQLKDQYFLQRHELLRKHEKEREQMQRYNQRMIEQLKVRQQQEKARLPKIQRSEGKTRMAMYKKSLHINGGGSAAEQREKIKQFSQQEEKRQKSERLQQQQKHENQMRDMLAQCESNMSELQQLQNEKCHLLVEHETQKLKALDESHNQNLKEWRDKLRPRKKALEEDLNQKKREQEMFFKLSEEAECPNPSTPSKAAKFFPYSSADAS
The target is the same in test [7]. The following applies: at 1 µM.
Test [8] deals with T3, Mitogen-activated protein kinase kinase kinase kinase 2 (Homo sapiens) (UniProt Q12851).
T3 sequence (whole entry): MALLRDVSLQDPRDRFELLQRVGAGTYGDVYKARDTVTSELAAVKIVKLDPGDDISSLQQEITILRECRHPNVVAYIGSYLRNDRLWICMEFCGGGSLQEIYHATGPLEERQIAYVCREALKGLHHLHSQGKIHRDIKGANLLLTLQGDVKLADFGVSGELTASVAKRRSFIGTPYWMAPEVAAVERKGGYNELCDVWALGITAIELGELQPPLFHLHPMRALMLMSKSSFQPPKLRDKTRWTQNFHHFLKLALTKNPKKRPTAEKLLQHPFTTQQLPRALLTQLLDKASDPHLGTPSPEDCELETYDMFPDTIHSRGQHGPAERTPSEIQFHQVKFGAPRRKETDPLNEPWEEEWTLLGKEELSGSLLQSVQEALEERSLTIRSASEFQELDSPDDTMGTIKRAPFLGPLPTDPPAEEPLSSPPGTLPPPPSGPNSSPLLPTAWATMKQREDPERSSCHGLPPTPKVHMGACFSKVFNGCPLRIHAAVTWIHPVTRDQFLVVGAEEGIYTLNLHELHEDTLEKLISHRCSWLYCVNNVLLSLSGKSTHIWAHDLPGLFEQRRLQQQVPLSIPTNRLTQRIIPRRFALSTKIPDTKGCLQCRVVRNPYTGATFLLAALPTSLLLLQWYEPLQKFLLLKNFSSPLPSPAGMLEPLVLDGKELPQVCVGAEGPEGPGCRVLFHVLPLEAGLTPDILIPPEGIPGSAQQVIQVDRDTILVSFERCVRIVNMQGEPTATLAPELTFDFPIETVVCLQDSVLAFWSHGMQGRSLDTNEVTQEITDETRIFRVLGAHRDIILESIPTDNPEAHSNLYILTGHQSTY
The following applies: at 0.1 µM.

For test [9], the target named is T3, Mitogen-activated protein kinase kinase kinase kinase 2 (Homo sapiens). The settings on record: at 1 µM.
Test [10] concerns the target Mitogen-activated protein kinase kinase kinase kinase 4 (Homo sapiens) (UniProt O95819). The following applies: at 0.1 µM.

Mitogen-activated protein kinase kinase kinase kinase 4 (Homo sapiens), sequence (O95819 2-1239 limits assumed): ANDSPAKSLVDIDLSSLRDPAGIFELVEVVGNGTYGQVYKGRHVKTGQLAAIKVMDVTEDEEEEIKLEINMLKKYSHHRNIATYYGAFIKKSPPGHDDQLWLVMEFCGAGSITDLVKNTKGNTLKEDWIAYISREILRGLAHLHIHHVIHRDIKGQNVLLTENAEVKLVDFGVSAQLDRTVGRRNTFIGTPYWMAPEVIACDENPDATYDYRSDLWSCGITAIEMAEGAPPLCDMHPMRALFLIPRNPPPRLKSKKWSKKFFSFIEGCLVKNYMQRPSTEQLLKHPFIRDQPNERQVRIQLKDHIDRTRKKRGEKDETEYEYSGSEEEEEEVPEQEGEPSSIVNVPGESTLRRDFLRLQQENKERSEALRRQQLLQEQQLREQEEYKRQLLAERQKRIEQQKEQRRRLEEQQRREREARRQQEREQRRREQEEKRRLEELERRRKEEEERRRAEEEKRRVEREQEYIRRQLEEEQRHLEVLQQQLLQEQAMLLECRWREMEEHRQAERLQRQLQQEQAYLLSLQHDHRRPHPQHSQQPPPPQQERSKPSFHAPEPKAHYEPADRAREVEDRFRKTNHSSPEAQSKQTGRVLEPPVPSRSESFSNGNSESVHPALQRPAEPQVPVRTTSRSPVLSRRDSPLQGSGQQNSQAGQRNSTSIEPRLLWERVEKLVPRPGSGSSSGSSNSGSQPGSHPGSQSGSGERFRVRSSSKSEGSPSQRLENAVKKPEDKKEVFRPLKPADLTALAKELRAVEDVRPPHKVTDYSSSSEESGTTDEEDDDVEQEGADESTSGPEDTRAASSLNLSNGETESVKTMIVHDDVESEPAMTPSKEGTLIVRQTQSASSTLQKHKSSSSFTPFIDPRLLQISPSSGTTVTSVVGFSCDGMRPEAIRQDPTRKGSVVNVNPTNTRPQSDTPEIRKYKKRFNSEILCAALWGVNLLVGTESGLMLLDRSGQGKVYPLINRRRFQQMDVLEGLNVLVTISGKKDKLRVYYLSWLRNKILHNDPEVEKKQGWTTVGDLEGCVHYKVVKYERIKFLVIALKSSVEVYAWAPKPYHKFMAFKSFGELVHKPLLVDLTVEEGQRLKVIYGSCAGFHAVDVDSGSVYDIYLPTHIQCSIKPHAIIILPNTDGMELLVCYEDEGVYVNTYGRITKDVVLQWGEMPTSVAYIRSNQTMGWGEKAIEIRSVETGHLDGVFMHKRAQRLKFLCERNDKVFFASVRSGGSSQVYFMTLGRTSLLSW

For orientation: inhibition means the change of the read-out against control, counted positive when it falls. Consider `COc1cc2ncn(-c3cc(OCCc4ccccc4)c(C(N)=O)s3)c2cc1OC`, for which the inhibition in test [1] was 8.4%; in test [2], 3.16%; in test [3] it was 7.8%; in [4], 1.23%; in test [5], 8.14%; in [6], 25%. The inhibition in test [7] came to 66.7%; in [8] it was 1.21%; in test [9], 7.11%; in test [10] it was 5.29%.

Turning to `CN(c1ccc(NC(=O)Nc2c(Cl)cccc2Cl)cc1)c1ccnc(Nc2cccc(CS(C)(=O)=O)c2)n1`, the inhibition in test [1] stood at 97.6%; in test [2] it was 76.4%; in test [3], 84.2%; in [5], 104%; in [6] it was 90.8%; in [7], 86.5%. For the same compound, the inhibition worked out at 11.5% in test [8], 32.9% in test [9] and 34.3% in [10].

Take `NS(=O)(=O)c1ccc(N/N=C2\C(=O)Nc3ccc(-c4cnco4)cc32)cc1`: the inhibition was 33.1% in test [1]; -2.59% in [2]; 1.73% in test [3]; -3.12% in [4]; 11.5% in test [5]; 2.55% in [6]. The inhibition amounted to 8.33% in test [7], 1.49% in [8], 4.85% in [9] and 65.1% in test [10].

On to `COc1cc2ncn(-c3cc(OCc4cccs4)c(C(N)=O)s3)c2cc1OC`, for which the inhibition is 13.4% in test [1]; 2.98% in test [2]; 20% in [3]; -0.54% in [4]; 10.1% in test [5]; 75.9% in test [6]. In addition, the inhibition in [7] amounted to 93.5%; in test [8], 10.8%; in test [9], 36%; in test [10], 18.7%.

In the case of `Clc1ccc(CNc2nccc(-c3cnn4ncccc34)n2)cc1`, the inhibition in test [1] was 10.8%; in test [2], -0.06%; in test [3], 8.64%; in test [4] it was 2.6%; in test [5] it was 4.42%; in [6], 2.66%. Also, the inhibition in test [7] is 6.27%; in test [8], 2.75%; in [9], 9.93%; in test [10], 3.91%.

For `Cc1ccc(NC(=O)c2ccoc2)cc1-c1ccc(C(=O)NCC2CC2)cc1`, the inhibition is 2.57% in test [1]; 1.19% in test [2]; 4.85% in test [3]; 1.82% in test [4]; 1% in [5]; 2.73% in test [6]. Also, the inhibition in [7] was 5.18%; in [8], -0.94%; in test [9] it was 0.39%; in [10], 0.77%.

Turning to `COc1cc(Nc2ncc3c(C)nc(-c4cccc(Oc5ccccc5)c4)n3n2)cc(OC)c1OC`, the inhibition in [1] was determined as 44.4%; in [2], 2%; in test [3], 15.8%; in [4], 1.04%; in test [5] it was 30.1%; in test [6] it was 1.18%. Also, the inhibition worked out at 1.99% in [7], 1.28% in test [8], 4.18% in [9] and 1.36% in test [10].

Turning to `NC(=O)c1cc(-c2ccncc2)cc(-c2ccccc2)c1N`, the inhibition in test [1] is 6.63%; in test [2], 3.91%; in [3] it was 4.94%; in test [4], 1.71%; in test [5], 5.08%; in test [6], 6.67%. Besides, the inhibition amounted to 9.99% in test [7], 0.27% in [8], 0.97% in test [9] and 11.9% in [10].

For `CCc1ccc(Oc2nccc(-c3c(-c4ccc(F)cc4)ncn3C3CCNCC3)n2)cc1`, the inhibition in test [1] worked out at 2.66%; in test [2], 3.48%; in test [3], 2.75%; in test [4] it was 1.29%; in [5], 3.88%; in test [6], 4.86%. The inhibition in [7] worked out at 8.03%; in [8], 1.71%; in test [9], 15.4%; in test [10], 2.58%.

Consider `C[C@@H](Oc1cc(-n2cnc3ccc(OC4CCN(C)CC4)cc32)sc1C(N)=O)c1ccccc1Cl`, for which the inhibition in test [1] was -0.02%; in [2], -0.58%; in test [3], 1.75%; in test [4], -3.34%; in [5], -1.29%; in test [6], 50.1%. The inhibition was 81.4% in [7], 2.18% in [8], 18.4% in test [9] and 3.22% in [10].

In the case of `CN(C)CCCNc1nccc(-c2c(-c3ccc(F)cc3)nn3cc(C(F)(F)F)ccc23)n1`, the inhibition was 6.4% in test [1]; 0.91% in [2]; 6.92% in test [3]; -1.31% in [4]; -0.03% in test [5]; 2.34% in test [6]. Moreover, the inhibition in [7] is 7.46%; in test [8], 4.09%; in [9] it was 7.36%; in test [10], 5.21%.

For `CS(=O)(=O)CCNCc1ccc(-c2ccc3ncnc(Nc4ccc(OCc5ccccc5)c(Br)c4)c3c2)o1`, the inhibition is -1.79% in test [1]; -1.52% in [2]; 3.89% in test [3]; -3.26% in test [4]; 1.56% in [5]; 8.55% in [6]. For the same compound, the inhibition came to 16.4% in [7], 0.72% in [8], 0.4% in [9] and 3.17% in test [10].

As for `COc1ccc(C2=C(N3CCc4ccccc43)C(=O)NC2=O)cc1`, the inhibition in [1] was 12.5%; in [2], 0.57%; in [3], 5.83%; in test [4] it was 1.68%; in [5] it was -3.65%; in test [6], 4.19%. Also, the inhibition turned out to be 10.4% in test [7], 0.85% in test [8], 4.95% in test [9] and 6.97% in [10].

In the case of `Fc1ccc(-c2ncn(C3CCNCC3)c2-c2ccnc(Oc3ccc(Oc4ccccc4)cc3)n2)cc1`, the inhibition in [1] worked out at 0.96%; in [2], 4.04%; in test [3] it was 3.66%; in test [4], 0.06%; in test [5], 0.55%; in test [6], 5.52%. Besides, the inhibition in test [7] was determined as 6.96%; in test [8] it was 2.54%; in [9], 9.5%; in test [10], 4.44%.

On to `CCC(=O)Nc1ccc(C)c(-c2ccc(C(=O)NCC3CC3)cc2)c1`, for which the inhibition in test [1] was 4.11%; in test [2], -0.16%; in test [3], 3.49%; in test [4], -1.01%; in test [5] it was 3.82%; in test [6], 1.74%. Also, the inhibition in [7] is 5.36%; in test [8] it was 0.41%; in [9], 1.16%; in test [10] it was 4.98%.

(Values after ChEMBL document CHEMBL1961873, “Compounds: GSK PKIS; Assays: Nanosyn kinase panel” (2012).)
